Source: PubChem BioAssay (several laboratories)
Measles CPE: protection of cells from measles virus. Measles virus-infected cells, CPE protection, absorbance. actives 1.5% (n = 140,000). AID 841. protection (pct of control), % at 4 µM; in the data active = protection mostly above about 24%, no sharp cut-off; inactive = mostly below about 26%
CYP2C9 inhib: human CYP2C9 inhibition; P11712; AID 777; CYP2C9 Supersomes, luciferin-H conversion, luminescence; actives 20% (n = 96,000); inhibition, % at 5 µM;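 active = blocking of liver enzyme CYP2C9 beyond about 50% at 5 µM, limit read from the data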
Target sequence (P11712 whole entry, looked up): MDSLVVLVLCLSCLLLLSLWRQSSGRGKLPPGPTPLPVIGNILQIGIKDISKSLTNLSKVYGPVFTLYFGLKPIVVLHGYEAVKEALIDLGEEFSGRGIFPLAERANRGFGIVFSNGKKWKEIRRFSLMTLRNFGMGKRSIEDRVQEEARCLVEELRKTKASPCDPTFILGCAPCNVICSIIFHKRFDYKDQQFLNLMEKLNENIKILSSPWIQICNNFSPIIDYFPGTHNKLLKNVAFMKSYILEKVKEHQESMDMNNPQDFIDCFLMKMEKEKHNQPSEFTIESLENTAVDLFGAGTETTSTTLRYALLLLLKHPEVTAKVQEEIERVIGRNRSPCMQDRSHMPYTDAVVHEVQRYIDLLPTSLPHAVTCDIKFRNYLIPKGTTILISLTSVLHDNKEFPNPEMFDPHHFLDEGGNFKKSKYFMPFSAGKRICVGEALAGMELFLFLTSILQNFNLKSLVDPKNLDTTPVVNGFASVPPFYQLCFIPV
CYP2C19 inh: blocks human cytochrome P450 2C19 | CYP2C19 Supersomes, luciferin-H EGE luminescence, 30 min | inhibition, % at 5 µM | actives 21% (n = 96,000);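 active = CYP2C19 inhibition above a set limit at 5 µM in the primary screen, cut at about 50% in these data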;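 note: plate controls were negative control wells for no effect and 2.5 mM tranylcypromine positive control for full effect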
CYP2C19 act: activators of human cytochrome P450 2C19. recombinant CYP2C19, luciferin-H EGE luminescence; stronger effect = higher value; 0 = fully inhibited enzyme, 1 = untreated enzyme. activation factor at 5 µM. 96,000 tested, under 10 active;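 active = activation factor of at least 2 at 5 µM in the primary screen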;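 note: 0 = wells with 2.5 mM tranylcypromine and 1 = vehicle-only wells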
CYP2C9 act: increases human cytochrome P450 2C9 activity. P11712. recombinant CYP2C9, luciferin-H conversion, luminescence; stronger effect = higher value; factor 1 = untreated enzyme, 0 = blocked. activation factor at 5 µM. actives 1.4% (n = 96,000). AID 1024;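 active = activation factor of 2 or more for CYP2C9 at a 5 µM dose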;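 note: 0 = sulfaphenazole-blocked wells and 1 = vehicle-only wells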
Active calls of the source: *; . = no result shown. A selection: hits, their analogues and other compounds. The true share with any hit is near 22%.

SMILES | Measles CPE | CYP2C9 inhib | CYP2C19 inh | CYP2C19 act | CYP2C9 act
CCOCCCNC(=O)c1cc2c(-c3ccc(Cl)cc3)nn(C)c2s1 | 9 | 49 | 61* | 0.4 | 0.5
CCCCc1nn(-c2cc(Cl)ccc2OC)c2c1C(=O)CCC2 | 11 | 92* | 97* | 0 | 0.1
CN(C)S(=O)(=O)c1ccc(S(=O)(=O)N(CC(=O)Nc2ccccc2)Cc2ccco2)cc1 | 4 | 38 | 12 | 0.9 | 0.6
COc1ccc(C(=O)Nc2cc(OC)ccc2OC)cc1 | 3 | -20 | 71* | 0.3 | 1.2
O=C(Nc1ccccc1)c1ccc(NCc2cccnc2)c(S(=O)(=O)N2CCOCC2)c1 | 2 | 56* | 54* | 0.5 | 0.4
Cc1cc(C(=O)OCc2nnc(-c3ccccc3)o2)c(C)n1-c1ccccc1 | 30 | 64* | 46 | 0.5 | 0.4
COc1ccc(C(c2nnnn2CCc2ccccc2)N2CCN(C3CCCC3)CC2)cc1 (centres undefined) | 6 | -7 | -18 | 1.2 | 1.1
O=C(O)c1ccc(COc2ccc(CO)cc2Cl)cc1 | 9 | -2 | 0 | 1 | 1
CC1CN(c2ccc(Oc3ccccc3)cc2)c2nc3c(c(=O)[nH]c(=O)n3C)n2C1 (centres undefined) | 8 | 9 | -5 | 1 | 0.9
Cc1ccccc1N1C(=O)CC1(C#N)c1ccc(OCc2ccccc2)cc1 (centres undefined) | 20 | . | . | . | .
CCOc1ccc(C2C(C#N)=C(C)NC3=C2C(=O)c2ccccc23)cc1 (centres undefined) | 2 | 97* | 99* | 0 | 0
O=C(Cn1cnc2ccccc2c1=O)NC1CCCc2ccccc21 (centres undefined) | 8 | 4 | 0 | 1 | 1
CCN=C(Nc1cccc(F)c1)SC1CC(=O)N(c2ccc(OC)cc2)C1=O (centres undefined) | 7 | 59* | 31 | 0.7 | 0.4
O=C(Nc1cccc2ccccc12)N1CCOCC1 | 5 | -1 | -3 | 1 | 1
CCC(C)N=C1CC(C)(C)CC(=O)/C1=C(/O)Cc1ccccc1 (centres undefined) | 3 | . | . | . | .
Fc1ccc(-c2csc3ncnc(N4CCc5ccccc5C4)c23)cc1 | 6 | . | . | . | .
COC(=O)CCC(NC(=O)OCc1ccccc1)C(=O)NC(CC(C)C)C(=O)OC (centres undefined) | 23 | 68* | 36 | 0.6 | 0.3
CN(C)S(=O)(=O)c1ccc(C(=O)OCn2nnc3ccccc3c2=O)cc1 | 5 | 59* | 5 | 1 | 0.4
COc1ccc(/C=C2\N=C(SC)N(C)C2=O)cc1 | 15 | 39 | 52* | 0.5 | 0.6
O=[N+]([O-])c1ccccc1C1Nc2cccc3cccc(c23)N1 | 3 | 70* | 99* | 0 | 0.3
CCCc1n[nH]c2c1C(=O)CC(C)(C)C2 | 24 | -7 | 1 | 1 | 1.1
Cc1ccc(S(=O)(=O)C2(C(=O)N(C)C3CCCCC3)CC2)cc1 | 4 | 8 | 50* | 0.5 | 0.9
Cc1cccc(-n2nnnc2SCC(=O)c2cc(C)n(Cc3ccco3)c2C)c1 | 16 | -158 | 46 | 0.5 | 2.6*
CCC(=O)Nc1ccc(C(=O)CSc2nc3ccccc3cc2CC)cc1 | 21 | 88* | 3 | 1 | 0.1
CCOC(=O)CNC(=O)C1CCCN(c2ncccn2)C1 (centres undefined) | 5 | -14 | 0 | 1 | 1.1
SMILES | Measles CPE | CYP2C9 inhib | CYP2C19 inh | CYP2C19 act | CYP2C9 act
O=C1CCCC2=C1C(O)(C(F)(F)F)C(=O)N2Cc1ccccc1 (centres undefined) | 16 | . | . | . | .
COc1cc2c(cc1NC(=O)c1ccco1)CCCC2 | 4 | 49 | 37 | 0.6 | 0.5
CCC(=O)Nc1ccc2nc(C3CC3)n(Cc3ccccc3)c(=O)c2c1 | 10 | -2 | -3 | 1 | 1
CCOC(=O)c1sc(NC(=O)CSc2n[nH]c(-c3ccc(Cl)cc3Cl)n2)c(C#N)c1C | 7 | 76* | 34 | 0.7 | 0.2
O=C(NCCCn1ccnc1)c1ccccc1NS(=O)(=O)c1ccc(F)c(F)c1 | 22 | 100* | 99* | 0 | 0
Cc1ccccc1N(CC(=O)NC1CCCC1)C(=O)CS(=O)CC(=O)Nc1ccc2c(c1)OCO2 (centres undefined) | 8 | 90* | 22 | 0.8 | 0.1
CCN1CCCC1CNC(=O)C1CCN(Cc2nc(-c3cccc(Br)c3)oc2C)CC1 (centres undefined) | . | -11 | -20 | 1.2 | 1.1
Cc1noc(C)c1COc1cccc(C(=O)NCc2cccc(Cl)c2)c1 | 24 | 52* | 42 | 0.6 | 0.5
CCOc1ccccc1NC(=O)Cn1c(=O)c2ccccc2n(CC)c1=O | 14 | . | . | . | .
CN(C(=S)Nc1ccccc1F)C1(c2ccccc2Cl)CCCCC1=O (centres undefined) | 6 | 3 | 82* | 0.2 | 1
CCc1ccc(C2C3=C(CC(C)(C)CC3=O)OC3=C2C(=O)CC(C)(C)C3)cc1 | 7 | . | . | . | .
COc1ccccc1OC(=O)CN1C(=O)c2ccccc2C1=O | 3 | -18 | -2 | 1 | 1.2
CCOc1ccc(N2CC(C(=O)Nc3ccc(F)cc3F)CC2=O)cc1 (centres undefined) | 9 | 12 | -1 | 1 | 0.9
O=C(CN1CCN(Cc2ccccc2F)C1=O)NCCc1ccc(Cl)cc1 | 3 | 88* | 66* | 0.3 | 0.1
COc1cccc(N2CCN(C(=O)C3C4C=CC5(CN(Cc6ccccc6Cl)C(=O)C35)O4)CC2)c1 (centres undefined) | 8 | 62* | 22 | 0.8 | 0.4
O=C1c2cnc3nc(SCc4ccc(Cl)cc4)nn3c2CC2c3ccccc3CCN12 (centres undefined) | 6 | 51* | -4 | 1 | 0.5
CCOC(=O)C(C)c1nn(C)c(=O)c2ccccc12 (centres undefined) | 2 | 15 | 67* | 0.3 | 0.8
OC(COc1ccc2ccccc2c1)Cn1ccnc1 (centres undefined) | 4 | 98* | 100* | 0 | 0
CCc1nc2ccccc2c(C(=O)OC2CCOC2=O)c1C (centres undefined) | 6 | -5 | 52* | 0.5 | 1.1
CC1CC(=O)C2=C(C1)Nc1ccccc1N=C2 (centres undefined) | 9 | 45 | 22 | 0.8 | 0.6
O=C(/C=C/c1ccccc1)NC(NC(=S)Nc1cccc(Cl)c1)C(Cl)(Cl)Cl (centres undefined) | 19 | 77* | 1 | 1 | 0.2
Cc1ccc(C)c(NC(=O)COC(=O)CC2c3ccccc3CCN2S(=O)(=O)c2ccc(F)cc2)c1 (centres undefined) | 1 | . | . | . | .
COC(=O)c1ccc(OC(=O)C2CC(=O)N(c3ccc(C)cc3C)C2)cc1 (centres undefined) | 6 | -5 | 4 | 1 | 1
Nc1ccccc1-c1nnc(SCc2ccccc2Cl)[nH]c1=O | 7 | 88* | 43 | 0.6 | 0.1
Cc1ccc(N/N=C(\C#N)C(N)=S)c(C)c1 | 3 | . | . | . | .
SMILES | Measles CPE | CYP2C9 inhib | CYP2C19 inh | CYP2C19 act | CYP2C9 act
COc1ccc(C(=O)NN)cc1COc1ccc(Br)cc1 | 5 | 50* | 96* | 0 | 0.5
CC(C)CC(NC(=O)C1CCC(C)CC1)C(=O)NCc1ccccn1 (centres undefined) | 2 | 45 | 36 | 0.6 | 0.5
COc1ccc(OC)c(N(CC(=O)NCc2cccnc2)S(C)(=O)=O)c1 | 15 | 12 | 71* | 0.3 | 0.9
O=C(NCc1cccnc1)C1CCCN(Cc2cnn(-c3ccccc3)c2-n2cccc2)C1 (centres undefined) | 7 | 45 | 22 | 0.8 | 0.6
CC(=O)N1N=C(C)CC1c1ccc(O)cc1 (centres undefined) | 16 | . | . | . | .
O=C(Cn1c(-c2ccccc2)noc1=O)Nc1ccc(N2CCCCCC2)cc1 | 9 | 2 | -10 | 1.1 | 1
